Eight compounds from PubChem BioAssay (EPA / NIEHS) can be followed below.

Structures are written as SMILES. Active and inactive are the calls of the source. Rule for the calls: active = hit-call score of the fitted dose curve at least 0.9, where 1 is the maximum; inactive = score below 0.9.

The nature of assay [1]: ATG_CRE_CIS: Attagene CIS-FACTORIAL HepG2 Assay for human cAMP Responsive Element (CRE) binding protein 3 (AID 2282926). The settings on record: HepG2 CRE cis-reporter, Attagene multiplexed mRNA; actives raise or lower the signal. In short, it runs like this: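 Endogenous transcription factor activity read via CRE-regulated reporter transcripts in transfected HepG2 cells. After 24 h exposure, RNA was reverse-transcribed, amplified, fluorescently labelled and sized by capillary electrophoresis; gain or loss fitted against DMSO.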

A short description of assay [2]: ATG_CMV_CIS: Attagene CIS-FACTORIAL HepG2 Assay for human CMV (Internal Marker) (AID 2282928).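 Note: endpoint acts as a background internal control marker rather than a target.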 The settings on record: HepG2 CMV promoter reporter, transcription factor profiling; actives raise or lower the signal. In short, it runs like this: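 24 h chemical treatment, HepG2 with transient multi-reporter transfection; RNA → oligo(dT) RT → PCR → 6-FAM extension → HpaI digest → CE fluorescence. Bidirectional fit, DMSO negative control.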

Assay [3] can be described thus: ATG_DR4_LXR_CIS: Attagene CIS-FACTORIAL HepG2 Assay for human Liver X Receptor (LXR), DR4 submotif (AID 2282929). The settings on record: HepG2 Attagene DR4 cis-reporter, mRNA transcription; actives raise or lower the signal. In short, it runs like this:
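Measures endogenous transcription factor activity via a DR4-driven reporter transcript in human HepG2 cells. Compounds incubated 24 h; mRNA quantified by RT-PCR and capillary electrophoresis, analysed as gain or loss of signal versus DMSO.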

Assay [4] concerns the target Aryl hydrocarbon receptor (Homo sapiens) (UniProt P35869). As to the kind of experiment: ATG_Ahr_CIS: Attagene CIS-FACTORIAL HepG2 Assay for human Aryl Hydrocarbon Receptor (Ahr) (AID 2282930). The note with it: HepG2 AhR cis-factorial reporter transcription; actives raise or lower the signal. In short, it runs like this: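 Read-out: reporter mRNA quantified by RT-PCR with fluorescent primer extension and capillary electrophoresis. Human HepG2 liver cells carried transfected cis-promoter reporter units and were exposed to chemical for 24 h; gain or loss fitted relative to DMSO.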

The nature of assay [5]: ATG_AP_1_CIS: Attagene CIS-FACTORIAL HepG2 Assay for human Activator Protein 1 (AP-1) (AID 2282931). The settings on record: HepG2 Attagene cis-factorial AP-1 reporter mRNA; actives raise or lower the signal. A digest of the protocol:
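Bidirectional concentration-response fitting against DMSO controls. Underlying signal: reporter mRNA from cis-promoter constructs in transiently transfected HepG2, measured after 24 h by RT-PCR and capillary electrophoresis.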

Assay [6] can be described thus: ATG_AP_2_CIS: Attagene CIS-FACTORIAL HepG2 Assay for human Activator Protein 2 (AP-2) (AID 2282932). The settings on record: HepG2 AP-2 cis-reporter, Attagene transcription factor profiling; actives raise or lower the signal. A digest of the protocol: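 Read-out: fluorescent reporter mRNA via RT-PCR and capillary electrophoresis, 24 h post-dose in transiently transfected HepG2. Endogenous factors drive cis-promoter reporters; gain or loss of signal fitted bidirectionally against DMSO.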

The nature of assay [7]: ATG_BRE_CIS: Attagene CIS-FACTORIAL HepG2 Assay for human Bone Morphogenetic Protein (BMP) Response Element (BRE) (AID 2282933). The settings on record: HepG2 BMP response element reporter, Attagene transcription factor profiling; actives raise or lower the signal. In short, it runs like this:
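Endogenous transcription factor activity at a BMP response element was monitored in transfected HepG2 cells 24 h after dosing. Fluorescent RT-PCR products were resolved by capillary electrophoresis, and activity was fitted in both directions versus DMSO.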

Assay [8] addresses Retinoic acid receptor alpha (Homo sapiens) (UniProt P10276). In words: ATG_DR5_RAR_CIS: Attagene CIS-FACTORIAL HepG2 Assay for human Retinoic Acid Receptor Alpha (RARE), DR5 submotif (AID 2282934). The note with it: HepG2 Attagene cis-factorial RARE DR5 reporter, mRNA; actives raise or lower the signal. In short, it runs like this: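 Read-out: DR5-driven reporter transcript measured by RT-PCR, 6-FAM primer extension, HpaI digest and capillary electrophoresis. Human HepG2 liver cells carry transiently transfected cis-element reporter constructs; dosing lasts 24 h. Gain or loss of signal fitted against DMSO baseline.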

The target of assay [9] is Transcription factor E2F1 (Homo sapiens) (UniProt Q01094). In words: ATG_E2F_CIS: Attagene CIS-FACTORIAL HepG2 Assay for human E2F Transcription Factor 1 (AID 2282935). The note with it: HepG2 Attagene cis-reporter, E2F reporter RNA transcripts; actives raise or lower the signal. In short, it runs like this: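 Transient MRTU transfection of HepG2; 24 h compound exposure; RNA → oligo(dT) RT → PCR → FAM label → HpaI cut → CE fluorescence. Gain/loss of signal fit against DMSO.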
Transcription factor E2F1 (Homo sapiens), sequence (Q01094 whole entry, looked up): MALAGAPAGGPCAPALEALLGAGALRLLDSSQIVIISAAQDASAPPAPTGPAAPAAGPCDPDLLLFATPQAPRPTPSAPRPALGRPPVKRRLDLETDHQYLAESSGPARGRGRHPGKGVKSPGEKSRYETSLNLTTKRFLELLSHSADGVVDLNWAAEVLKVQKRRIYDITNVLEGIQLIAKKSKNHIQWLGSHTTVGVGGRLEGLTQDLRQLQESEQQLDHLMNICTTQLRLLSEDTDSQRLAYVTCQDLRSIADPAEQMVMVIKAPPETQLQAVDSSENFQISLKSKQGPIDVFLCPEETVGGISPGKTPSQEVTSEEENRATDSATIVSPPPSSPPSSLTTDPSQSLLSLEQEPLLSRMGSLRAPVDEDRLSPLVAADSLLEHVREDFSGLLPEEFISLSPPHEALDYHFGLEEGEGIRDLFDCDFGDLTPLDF

A short description of assay [10]: ATG_E_Box_CIS: Attagene CIS-FACTORIAL HepG2 Assay for human Enhancer Box (E-box) (AID 2282936). The note with it: HepG2 E-box cis-reporter transcription, actives raise or lower the signal. A digest of the protocol:
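Transiently transfected HepG2, endogenous TF-driven reporters, 24 h dosing. Readout: RT-PCR plus capillary electrophoresis of fluorescent reporter fragments. Gain or loss of signal fitted bidirectionally against DMSO baseline.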

The nature of assay [11]: ATG_M_61_CIS: Attagene CIS-FACTORIAL HepG2 Assay for M61 Transcription Factor (Internal Marker) (AID 2282937). The settings on record: HepG2 Attagene CIS-FACTORIAL M61 internal marker reporter; actives raise or lower the signal. A digest of the protocol:
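Fluorescence from labelled cDNA fragments, separated by capillary electrophoresis, quantifies reporter induction. HepG2 cells bearing transiently transfected cis-promoter MRTUs were incubated with test chemical for 24 h; DMSO defined baseline for gain/loss fitting.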

Assay [12] can be described thus: ATG_EGR_CIS: Attagene CIS-FACTORIAL HepG2 Assay for human Early Growth Response 1 (EGR1) (AID 2282938). The note with it: HepG2 Attagene CIS-FACTORIAL EGR reporter mRNA; actives raise or lower the signal. A digest of the protocol:
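Cell-based multiplex transcription assay: HepG2 carrying transfected cis-element reporter units, 24 h chemical treatment. Fluorescence from capillary electrophoresis of RT-PCR products gives mRNA levels; fitting is bidirectional relative to DMSO.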

Assay [13] can be described thus: ATG_M_19_CIS: Attagene CIS-FACTORIAL HepG2 Assay for M19 Transcription Factor (Internal Marker) (AID 2282939). The note with it: HepG2 Attagene CIS-FACTORIAL M19 internal marker reporter; actives raise or lower the signal. In short, it runs like this: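 Background-control endpoint from a multiplexed HepG2 reporter panel. Cells carrying cis-regulated reporter constructs are treated 24 h, then reporter transcripts are amplified, fluorescently labelled and sized by capillary electrophoresis. DMSO defines baseline.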

A short description of assay [14]: ATG_Ets_CIS: Attagene CIS-FACTORIAL HepG2 Assay for human Erythroblast Transformation Specific (ETS) (AID 2282941). The settings on record: HepG2 ETS cis-reporter transcription, actives raise or lower the signal. In short, it runs like this:
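Cis-regulated reporter mRNA induction in HepG2 (transient transfection), 24 h exposure, RT-PCR plus capillary electrophoresis detection; DMSO serves as negative control and baseline.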

In assay [15] the target is Hepatocyte nuclear factor 3-beta (Homo sapiens) (UniProt Q9Y261). In words: ATG_FoxA2_CIS: Attagene CIS-FACTORIAL HepG2 Assay for human Forkhead box A2 (FOXA2) (AID 2282942). The note with it: HepG2 cis-reporter transcription factor activity, 24 h; actives raise or lower the signal. A digest of the protocol: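 In transiently transfected human HepG2 cells, promoter-driven reporter mRNA levels after 24 h chemical exposure are determined via RT-PCR with capillary electrophoresis. DMSO serves as baseline for bidirectional fitting.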
Hepatocyte nuclear factor 3-beta (Homo sapiens), sequence (Q9Y261 whole entry, looked up): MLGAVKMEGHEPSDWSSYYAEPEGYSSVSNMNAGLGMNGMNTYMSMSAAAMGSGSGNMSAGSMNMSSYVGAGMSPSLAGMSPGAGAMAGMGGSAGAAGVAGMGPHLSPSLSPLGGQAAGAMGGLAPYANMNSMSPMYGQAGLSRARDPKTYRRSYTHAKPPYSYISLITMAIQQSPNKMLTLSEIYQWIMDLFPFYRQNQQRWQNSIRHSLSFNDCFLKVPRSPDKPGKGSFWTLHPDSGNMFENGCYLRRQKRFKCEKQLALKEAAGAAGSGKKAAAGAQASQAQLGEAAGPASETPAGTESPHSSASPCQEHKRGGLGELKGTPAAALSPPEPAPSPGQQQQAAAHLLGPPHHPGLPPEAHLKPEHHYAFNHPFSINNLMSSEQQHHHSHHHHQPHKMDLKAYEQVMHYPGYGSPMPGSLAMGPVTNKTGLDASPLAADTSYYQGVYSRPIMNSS

Assay [16] in a line: ATG_FoxO_CIS: Attagene CIS-FACTORIAL HepG2 Assay for human Forkhead box O (FoxO) (AID 2282943). The settings on record: HepG2 Attagene cis-reporter, FoxO element, mRNA; actives raise or lower the signal. In short, it runs like this: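 Read-out: fluorescence of 6-FAM-labelled reporter cDNA fragments resolved by capillary electrophoresis. Transiently transfected HepG2 cells were dosed for 24 h; activity fitted in both directions relative to DMSO controls.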

Assay [17] can be described thus: ATG_GATA_CIS: Attagene CIS-FACTORIAL HepG2 Assay for human GATA Binding Protein (AID 2282944). The note with it: HepG2 GATA cis-element reporter, Attagene multiplex mRNA; actives raise or lower the signal. A digest of the protocol:
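Endogenous transcription factor activity was captured through cis-promoter-driven reporters in transfected HepG2 cells. After 24 h exposure, reporter transcripts were quantified by RT-PCR with fluorescent capillary electrophoresis, and responses fitted both directions against DMSO.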

Assay [18] can be described thus: ATG_GLI_CIS: Attagene CIS-FACTORIAL HepG2 Assay for human Zinc Finger Protein GLI1 (AID 2282945). The settings on record: HepG2, Attagene cis-factorial reporter mRNA, GLI element; actives raise or lower the signal. A digest of the protocol:
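Transiently transfected HepG2 cells report endogenous transcription factor activity via cis-element-driven reporter units. After 24 h compound exposure, reporter mRNA was measured by RT-PCR with capillary electrophoresis; bidirectional fitting against DMSO baseline.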

Assay [19] has as its target Bile acid receptor (Homo sapiens) (UniProt Q96RI1). As to the kind of experiment: ATG_IR1_CIS: Attagene CIS-FACTORIAL HepG2 Assay for human Nuclear Receptor Subfamily 1 Group H Member 4 (NR1H4), IR1 submotif (AID 2282946). The note with it: IR1 reporter transcription, actives raise or lower the signal. In short, it runs like this: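 Fluorescence of capillary-separated, HpaI-digested RT-PCR reporter products gave IR1-element mRNA induction in HepG2 cells 24 h after dosing. Endogenous transcription factors drove the cis-regulated reporters; activity was fitted bidirectionally against DMSO.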

Bile acid receptor (Homo sapiens), sequence (Q96RI1 whole entry, looked up): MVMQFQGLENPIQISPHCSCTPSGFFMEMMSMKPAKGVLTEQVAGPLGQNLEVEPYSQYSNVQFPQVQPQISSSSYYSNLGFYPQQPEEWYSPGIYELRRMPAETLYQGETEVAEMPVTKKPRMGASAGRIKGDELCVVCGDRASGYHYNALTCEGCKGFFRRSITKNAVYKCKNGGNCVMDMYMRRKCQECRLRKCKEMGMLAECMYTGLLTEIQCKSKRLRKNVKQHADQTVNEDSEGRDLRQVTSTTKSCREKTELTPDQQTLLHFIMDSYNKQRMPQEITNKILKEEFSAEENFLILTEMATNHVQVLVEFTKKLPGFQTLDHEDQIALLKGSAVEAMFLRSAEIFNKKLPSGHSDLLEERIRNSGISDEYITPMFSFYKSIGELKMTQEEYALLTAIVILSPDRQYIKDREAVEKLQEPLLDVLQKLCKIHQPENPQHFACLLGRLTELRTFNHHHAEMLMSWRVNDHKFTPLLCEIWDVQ
Retinoic acid receptor alpha (Homo sapiens), sequence (P10276 whole entry, looked up): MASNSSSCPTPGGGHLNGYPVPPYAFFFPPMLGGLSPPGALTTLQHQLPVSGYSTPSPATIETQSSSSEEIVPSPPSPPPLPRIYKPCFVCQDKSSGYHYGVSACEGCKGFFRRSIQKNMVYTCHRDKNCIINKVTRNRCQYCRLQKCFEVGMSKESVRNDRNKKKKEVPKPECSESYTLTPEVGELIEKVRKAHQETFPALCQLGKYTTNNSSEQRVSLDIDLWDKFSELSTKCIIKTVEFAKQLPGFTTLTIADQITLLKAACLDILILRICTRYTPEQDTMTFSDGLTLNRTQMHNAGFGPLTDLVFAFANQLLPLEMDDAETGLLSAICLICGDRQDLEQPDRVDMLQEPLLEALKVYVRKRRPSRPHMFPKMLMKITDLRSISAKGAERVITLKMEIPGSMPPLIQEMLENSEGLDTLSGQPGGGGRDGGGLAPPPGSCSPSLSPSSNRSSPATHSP
Aryl hydrocarbon receptor (Homo sapiens), sequence (P35869 whole entry, looked up): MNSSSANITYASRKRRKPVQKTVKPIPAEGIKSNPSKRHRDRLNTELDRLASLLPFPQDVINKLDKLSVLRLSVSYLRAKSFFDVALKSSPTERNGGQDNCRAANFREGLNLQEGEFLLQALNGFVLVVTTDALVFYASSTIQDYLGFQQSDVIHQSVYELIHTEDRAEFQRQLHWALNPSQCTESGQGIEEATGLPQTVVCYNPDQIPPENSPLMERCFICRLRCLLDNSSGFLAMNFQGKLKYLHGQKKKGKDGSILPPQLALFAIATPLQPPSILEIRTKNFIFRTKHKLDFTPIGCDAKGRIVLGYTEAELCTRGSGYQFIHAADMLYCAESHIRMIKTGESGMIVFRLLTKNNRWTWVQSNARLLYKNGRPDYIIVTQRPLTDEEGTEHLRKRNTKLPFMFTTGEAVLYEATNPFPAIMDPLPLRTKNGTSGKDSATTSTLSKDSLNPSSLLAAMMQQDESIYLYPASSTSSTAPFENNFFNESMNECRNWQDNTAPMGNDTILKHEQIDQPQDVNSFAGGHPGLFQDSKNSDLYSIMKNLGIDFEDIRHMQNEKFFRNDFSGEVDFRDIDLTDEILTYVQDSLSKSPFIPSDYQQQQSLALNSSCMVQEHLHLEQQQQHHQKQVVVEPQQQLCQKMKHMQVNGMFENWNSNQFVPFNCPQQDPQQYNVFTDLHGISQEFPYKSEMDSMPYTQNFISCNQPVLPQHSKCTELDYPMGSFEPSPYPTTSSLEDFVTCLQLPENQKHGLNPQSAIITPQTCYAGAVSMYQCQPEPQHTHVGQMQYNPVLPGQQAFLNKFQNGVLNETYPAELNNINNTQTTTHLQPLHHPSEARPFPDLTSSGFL

Regarding `COC(=O)c1ccc([N+](=O)[O-])cc1`, the result in assay [1], in assay [2], in assay [3], in assay [4], in assay [5] and in [6] was inactive. In addition, the call in assay [7], in assay [8], in assay [9], in assay [10], in assay [11] and in assay [12] was inactive. Also, the outcome in [13], in [14], in assay [15], in [16], in [17] and in assay [18] was inactive. In assay [19], the compound was classed as inactive.
`OCCc1ccccc1`: the compound was classed as inactive in assay [1], in [2], in assay [3], in assay [4], in assay [5] and in [6]. For the same compound, the result in assay [7], in [8], in assay [9], in [10], in assay [11] and in assay [13] was inactive. In addition, the compound was classed as inactive in assay [14], in [15], in assay [16], in assay [17], in assay [18] and in assay [19].
With `N#Cc1ccc(CC(=O)c2cccc(C(F)(F)F)c2)cc1`, the compound was classed as inactive in assay [1], in [2], in assay [3], in assay [4], in assay [5] and in [9]. In addition, the compound was classed as inactive in assay [11], in assay [12], in assay [13], in [14], in assay [15] and in [16]. The call in assay [17] and in [18] was inactive. In addition, the AC50 in [7] is 128 µM (active); in assay [10], 170 µM (active).
With `IC(I)I`, the compound was classed as inactive in [1], in [2], in assay [3], in assay [5], in assay [6] and in assay [7]. In addition, the compound was classed as inactive in [8], in assay [10], in assay [11], in assay [12], in [13] and in [14]. Further, the call in assay [15], in assay [16], in assay [17], in [18] and in assay [19] was inactive. Further, the AC50 in assay [4] is 12.8 µM (active).
Take `CCCCOCC`: the compound was classed as inactive in assay [1], in assay [2], in assay [3], in assay [4], in assay [5] and in assay [6]. Besides, the outcome in assay [7], in assay [8], in assay [9], in assay [10], in [11] and in assay [12] was inactive. Moreover, the outcome in assay [13], in [14], in assay [15], in assay [16], in [17] and in assay [19] was inactive.
Turning to `N#Cc1cscn1`, the call in assay [1], in assay [2], in [3], in [5], in assay [7] and in assay [8] was inactive. The compound was called inactive in assay [9], in [10], in assay [11], in assay [12], in assay [13] and in [14]. In addition, the result in assay [16] and in assay [19] was inactive. In addition, the concentration at half-maximal activity (AC50) in assay [4] was 34.7 µM (active).
Regarding `CCC1CCCCC1`, the outcome in assay [1], in assay [2], in [3], in assay [4], in [5] and in [6] was inactive. Moreover, the compound was called inactive in assay [7], in [8], in [10], in [11], in assay [12] and in assay [13]. Further, the compound was classed as inactive in [14], in assay [15], in [17], in assay [18] and in assay [19].
`CCCCCC(C=O)=Cc1ccccc1`: the result in [1], in assay [2], in assay [3], in assay [4], in assay [5] and in [6] was inactive. Moreover, the compound was classed as inactive in assay [7], in [8], in assay [9], in assay [10], in assay [11] and in [13]. Besides, the compound was classed as inactive in [14], in assay [15], in [16], in [17], in assay [18] and in assay [19].
